Screening results as filed in PubChem BioAssay.
A selection: hits, their analogues and other compounds. The true share with any hit is near 4.1%.
MEKK2 mut-MEK5 – MEK5 binding signal on mutant MEKK2 PB1, primary screen, biochemical, multiplex bead flow cytometry, Alexa488-MEK5; Alexa488-MEK5 binding to MEKK2 mutant; percent response, % at 10 µM; actives 0.35% (n = 290,000); AID 1530, 2009; in the data active means percent response above about 24%, passing the limit was not always enough
CHT inh – inhibitors of human choline transporter CHT; High affinity choline transporter 1 (Homo sapiens), Q9GZV3; CHT-expressing cells, membrane potential dye, choline response; hits give low values; B-score at 10 µM; actives 0.86% (n = 310,000); AID 488975, 2010;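 active means B-score over 3 SD under the library average, and starting fluorescence ratio not unusually high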;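 further: choline stimulus applied at its EC90 after an EC20 pre-addition; B-score computed on integrated fluorescence ratio after choline addition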
Target sequence (Q9GZV3 whole entry, looked up): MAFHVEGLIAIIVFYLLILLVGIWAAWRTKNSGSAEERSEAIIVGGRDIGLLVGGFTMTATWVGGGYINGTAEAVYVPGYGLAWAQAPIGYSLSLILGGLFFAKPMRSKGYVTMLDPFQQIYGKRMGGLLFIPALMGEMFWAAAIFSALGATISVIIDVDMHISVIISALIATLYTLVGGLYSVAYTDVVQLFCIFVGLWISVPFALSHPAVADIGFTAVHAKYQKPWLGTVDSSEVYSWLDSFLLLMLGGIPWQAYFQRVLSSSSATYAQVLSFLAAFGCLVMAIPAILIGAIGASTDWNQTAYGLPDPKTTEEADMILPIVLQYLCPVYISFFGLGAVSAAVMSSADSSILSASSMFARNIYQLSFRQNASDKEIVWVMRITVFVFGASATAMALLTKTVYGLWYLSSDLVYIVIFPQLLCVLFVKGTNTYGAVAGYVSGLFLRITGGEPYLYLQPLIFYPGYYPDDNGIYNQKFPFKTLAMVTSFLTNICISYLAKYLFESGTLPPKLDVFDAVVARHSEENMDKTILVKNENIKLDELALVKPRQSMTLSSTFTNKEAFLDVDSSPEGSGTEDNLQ
CHT allo act – CHT positive allosteric modulators, primary screen, cell-based, membrane potential dye, choline EC20 | High affinity choline transporter 1 (Homo sapiens), Q9GZV3 | actives 0.49% (n = 310,000) | B-score at 10 µM | CHT-expressing cells; hits give high values; LV-AA mutant CHT in HEK293 cells | AID 488977, 2010;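 active means initial fluorescence not abnormally high and integrated response B-score, plate-corrected, over 3 SD above library mean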
MEKK3 PB1 HTS – modulators of MEKK3-MEK5 PB1 binding, primary screen, biochemical, wildtype MEKK3, multiplex bead flow cytometry, Alexa488-MEK5. bead-based flow cytometry, Alexa488-MEK5 binding to MEKK3; actives lie on both sides; 0 = blocked by unlabeled MEK5, 100 = vehicle. Mitogen-activated protein kinase kinase kinase 3 (Homo sapiens), Q99759. AID 1529, 2009. actives 1.4% (n = 290,000). binding response (% of control), % at 10 µM;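 active means binding response more than 3 SD above or below the average of its plate-row segment, actives on both sides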;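 further: Alexa488 bead fluorescence after subtracting the streptavidin-only scavenger bead signal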
Mot1-301 SUMO – yeast Mot1-301 growth rescue at high temperature, primary screen, SUMOylation pathway inhibitor project, S. cerevisiae, ATP luminescence, 38.5C. S. cerevisiae Mot1-301 growth rescue; percent above DMSO median, 100 means doubled. growth rescue, % at 18.8 µM. actives 1% (n = 320,000);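 active means every valid replicate shows activation above 250% relative to neutral control wells; inactive means the rest, any valid replicate at or below 250%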
MEKK2 WT-MEK5 – modulators of MEK5 binding to wildtype MEKK2, primary screen, biochemical, multiplex bead flow cytometry, Alexa488-MEK5. Alexa488-MEK5 binding to MEKK2 WT; actives lie on both sides. binding response (% of control), % at 10 µM. actives 1.1% (n = 290,000). AID 1531, 2009; in the data active means binding response below about 67% or above about 130%
CHT activ conf – CHT activators, confirmation, cell-based, membrane potential dye, duplicate | shares compounds with CHT allo act | CHT-expressing cells, membrane potential dye fluorescence (FDSS); % of choline EC20–EC90 response window; HEK293 expressing CHT LV-AA mutant; choline added at its EC20 | activation, % at 10 µM | actives 91% (n = 2,500);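 active means primary screen active, with duplicate mean activation above negative control mean plus 3 SD, cut at about 11% in these data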
HEK293 MP dye – membrane potential response in parental HEK293 cells, counter-screen for CHT activator project, cell-based, membrane potential dye | membrane potential dye fluorescence (FDSS); measured after EC20 choline addition | ratio readout change at 10 µM, hits read low | shares compounds with CHT allo act | actives 62% (n = 2,500);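 active means duplicate-averaged ratio beyond 3 SD from buffer wells, up or down, though filed actives are nearly all decreases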
A number is an active result; - = inactive; . = not tested or not shown.

SMILES | MEKK2 mut-MEK5 | CHT inh | CHT allo act | MEKK3 PB1 HTS | Mot1-301 SUMO | MEKK2 WT-MEK5 | CHT activ conf | HEK293 MP dye
Cc1cccc(C(=O)NCC(=O)OCc2nc(N)nc(Nc3ccccc3C)n2)c1 | . | . | . | . | - | . | . | .
CCOc1ccc2nc(Cl)sc2c1 | - | - | - | - | - | - | . | .
COc1cccc2cc(C(=O)OC3CCN(C)CC3)c(=O)oc12 | - | - | 6.7 | - | - | - | 43 | -38
O=C(COc1ccc([N+](=O)[O-])cc1)Nc1ccncc1 | - | - | - | - | - | - | 44.5 | -48.2
CCN(CC)C(=O)CSc1nc2ccc(NC(=O)CSc3nnc(N)s3)cc2s1 | . | - | - | . | - | . | . | .
Cc1cccc(OCC(=O)Nc2ccccc2N2CCN(C)CC2)c1 | - | - | 11.4 | - | - | - | 35.8 | -
Cc1ccc(NC(=O)COC(=O)C2(CC(=O)NC(C)C)CCCC2)cc1C | . | . | . | . | - | . | . | .
Cc1ccnc(SCc2cn3c(C)cccc3n2)n1 | - | - | 7 | - | - | - | 27 | -46
CN(C)C(CNC(=O)CCNS(=O)(=O)c1ccccc1C(F)(F)F)c1ccccc1 (configuration not stated) | . | . | . | . | - | . | . | .
CCCCc1c(O)c2ccccc2n(CCCC)c1=O | - | - | - | - | - | - | . | .
COc1cc2c(cc1OC)C(c1cccs1)N(C(=S)NC(C)C)CC2 (configuration not stated) | - | - | 8.74 | - | - | - | 14.3 | -
CCCCCn1c(CN2CCN(c3cccc(Cl)c3)CC2)nc2c1c(=O)n(C)c(=O)n2C | - | - | - | - | - | - | . | .
CCCCN(CCCC)CC(O)CN(c1cc([N+](=O)[O-])ccc1OC)S(=O)(=O)c1ccccc1 (configuration not stated) | - | - | 11.2 | - | - | - | 53.2 | -44.7
O=C(Nc1ccc(S(=O)(=O)Nc2nccs2)cc1)c1nn(-c2ccc(F)cc2)ccc1=O | - | - | 6.3 | - | - | - | 37 | -36
Nc1c2c(nc3ccn(Cc4ccccc4)c(=O)c13)CCC2 | - | - | 6.98 | - | - | - | 54.0 | -50.2
CCOC(=O)c1cnc2cc(C)ccn2c1=O | - | - | 8.5 | - | - | - | 52 | -49
COCCCN(C(=O)CSCc1c(C)noc1C)c1c(N)n(Cc2ccccc2)c(=O)[nH]c1=O | . | - | - | . | - | . | . | .
COc1ccc(Br)cc1CN(C)C(=O)c1ccccc1OCc1c(C)noc1C | . | - | - | . | - | . | 37.7 | -
COc1cccc(NC(=O)c2ccccc2Oc2ccccc2)c1 | - | - | - | - | - | - | . | .
Cc1cc(C)nc(SCc2cn3c(C)cccc3n2)n1 | - | - | 6.8 | - | - | - | 44 | -53
O=c1c2ccccc2nc2n1C(CSCc1ccc(Cl)cc1)CS2 (configuration not stated) | - | - | 8.22 | - | - | - | 11.3 | -
COc1cc(NC(=O)c2ccccc2Cl)ccc1NC(=O)c1cccs1 | - | - | - | - | - | - | . | .
CCOC(=O)C(C)On1c(-c2ccccc2)nc2ccc([N+](=O)[O-])cc21 (configuration not stated) | - | - | - | - | - | - | 15.8 | -20.2
c1ccc(OCCN2CCN(Cc3nc(-c4ccc5c(c4)OCO5)no3)CC2)cc1 | - | - | - | - | - | - | . | .
COc1cccc(-n2c(=O)c3cc(OC)c(OC)cc3n(CC(=O)Nc3cc(C)[nH]n3)c2=O)c1 | - | - | - | - | - | - | . | .
SMILES | MEKK2 mut-MEK5 | CHT inh | CHT allo act | MEKK3 PB1 HTS | Mot1-301 SUMO | MEKK2 WT-MEK5 | CHT activ conf | HEK293 MP dye
COc1ccc(-c2nc3cccc(C)n3c2NCC2CCCO2)cc1O (configuration not stated) | - | - | - | - | - | - | 54 | -57
COc1ccc(CNC(=O)CN(C)S(=O)(=O)c2ccc3c(c2)OCCO3)cc1OC | . | . | . | . | - | . | . | .
CCn1c(C(=O)NCc2cccnc2)cc2sc(Cl)cc21 | . | - | - | . | - | . | . | .
CC(C)CC(OC(=O)c1ccc(Cl)nc1)C(=O)NC1CCCC1 (configuration not stated) | - | - | - | - | - | - | . | .
COc1ccc(-c2nc(C#N)c(NCCCN3CCOCC3)o2)cc1 | . | - | - | . | - | . | 24 | -21
COc1cc2c(cc1OC)C(C)=NC1(CCCCC1)C2 | - | - | 9.8 | - | - | - | 30 | -44
COc1cc2c(cc1OC)C(C)=NCC2 | - | - | 14 | - | - | - | 60 | -68
CCn1ncc(Br)c1C(=O)Nc1ccc(C(=O)OC(C)C)cc1 | - | - | - | - | - | - | . | .
Nc1nc(N2CCN(C(=O)c3ccco3)CC2)nc2ccccc12 | - | - | 6.44 | - | - | - | 57.0 | -57.9
CCOC(=O)c1c(N)n(C2CC(C)(C)NC(C)(C)C2)c2nc3ccccc3nc12 | - | - | 6.7 | - | - | - | 57 | -72
Cc1ccc2c(c1)c(C)cc[n+]2Cc1ccccc1 | - | - | 9.8 | - | - | - | 42 | -71
CC(C)CC1NC(=O)N(CC(=O)NC2CCCc3ccccc32)C1=O (configuration not stated) | - | - | - | - | - | - | . | .
Cc1cc(N2CCN(C(=O)c3ccco3)CC2)c2ccccc2n1 | - | - | 6.86 | - | - | - | 39.3 | -53.5
COc1ccccc1N1CCN(C(c2ccccc2)c2nnnn2CCc2ccccc2)CC1 (configuration not stated) | - | - | - | - | - | - | 17 | -
Cn1cnc2c(N3CCCCC3)nccc21 | - | - | 8.7 | - | - | - | 71 | -64
CC1CCCC(C)N1C(=O)COC(=O)c1cc(F)c(F)cc1Cl (configuration not stated) | . | . | . | . | - | . | . | .
CC(=O)c1ccc(N2CCN(C(=S)Nc3cc(C)ccc3C)CC2)cc1 | - | - | - | - | - | - | . | .
c1ccc(-c2nc3c([nH]2)CCc2nonc2-3)cc1 | - | - | - | - | - | - | . | .
CC1CCN(CCCCOc2ccc(Br)cc2)CC1 | - | - | - | - | - | - | . | .
